Screens (PubChem)
uPA surface inh: blocks generation of uPA at the cell surface. 330,000 compounds, 0.31% hits. AID 540303. cell surface uPA generation assay, qHTS. Potency, µM (series often up to 38.3 µM), for the others: top-dose activity change, negative = inhibition, actives largely listed as inhibitors; active = well fitted inhibition curve with a large enough effect; inconclusive = small, poorly fitted or top-dose-only effect; inactive = no such curve, though single readings can be large or run the other way; tested in mouse RAW 264.7 cells; also: potency is read from the fitted curve at half-maximal effect; % is scaled to controls: 0 for no effect and ±100 for the full control effect; nearly all actives have a fitted effect of over 55% in size
TRPV1 potentiator: potentiators of human vanilloid receptor 1 (TRPV1); TRPV1-expressing cells, Fluo-8 calcium influx, capsaicin EC20 potentiation; potentiation, % at 8.33 µM; 320,000 compounds, 0.02% hits; in the data active = potentiation above about 80%; inconclusive = between about 30% and that limit; also: 0% is about no effect
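Cells expressing TRPV1 were dye-loaded with Fluo-8 and read kinetically: 10 s baseline, 3 min after compound (agonist portion), then 2 min after EC20 capsaicin (allosteric enhancer portion). Calcium-bound dye fluorescence at 480/520 nm.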
RORg inh: blocks mouse ROR gamma transcriptional activity | P51450 | Drosophila S2 Gal4-RORgamma UAS-luciferase reporter, 20 h | Potency, µM (highest dose often 53.6 µM), without a hit: at the highest dose activity change, negative = inhibition, actives largely listed as inhibitors | 310,000 compounds, 5.4% hits | AID 2551; also: potency is read from the fitted curve at half-maximal effect; % is scaled to controls: 0 for no effect and ±100 for the full control effect; nearly all actives have a fitted effect of over 60% in size
Target sequence (P51450 whole entry, looked up, the tested form may be a part): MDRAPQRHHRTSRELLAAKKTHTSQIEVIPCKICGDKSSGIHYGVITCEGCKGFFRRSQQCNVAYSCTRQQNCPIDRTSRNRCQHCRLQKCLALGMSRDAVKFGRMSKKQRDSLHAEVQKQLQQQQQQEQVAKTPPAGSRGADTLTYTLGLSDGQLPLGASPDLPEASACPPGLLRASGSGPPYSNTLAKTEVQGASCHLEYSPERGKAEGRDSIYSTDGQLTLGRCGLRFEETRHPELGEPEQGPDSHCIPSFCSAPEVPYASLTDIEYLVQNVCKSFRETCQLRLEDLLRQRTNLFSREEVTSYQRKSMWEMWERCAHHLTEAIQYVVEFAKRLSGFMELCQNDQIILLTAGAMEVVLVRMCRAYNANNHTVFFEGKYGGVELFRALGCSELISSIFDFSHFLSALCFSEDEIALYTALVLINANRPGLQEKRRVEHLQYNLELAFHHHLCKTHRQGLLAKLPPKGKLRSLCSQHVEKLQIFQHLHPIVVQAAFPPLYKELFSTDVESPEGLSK
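Drosophila Schneider cells stably carrying a metallothionein-driven Gal4 DBD–ROR gamma fusion and a UAS-Photinus luciferase reporter were exposed to compound for 1 hr, then induced with copper sulfate (700 uM final) for 20 hr at ambient temperature before luminescence reading.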
Gal4-VP16 FLuc: inhibits Gal4-VP16 luciferase reporter, ROR gamma counter-screen; Drosophila S2 Gal4-VP16 UAS-luciferase, luminescence, 20 h; Potency, µM (titrated, usually from 53.6 µM), for the others: top-dose activity, negative = inhibition, hits mostly inhibitors; 310,000 compounds, 3.5% hits;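 also: Gal4-VP16 expression switched on by copper sulfate through the metallothionein promoter; potency is read from the fitted curve at half-maximal effect; % is scaled to controls: 0 for no effect and ±100 for the full control effect; nearly all actives have a fitted effect of over 50% in size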
TRPV1 agonist: agonists of human vanilloid receptor 1 (TRPV1) | Q8NER1 | 320,000 compounds, 0.19% hits | activation, % at 8.33 µM | AID 540275 | TRPV1-expressing cells, Fluo-8 calcium influx, agonist mode; in the data active = activation above about 80%; inconclusive = between about 30% and that limit; also: 0% is about no effect
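Cells expressing TRPV1 were dye-loaded with Fluo-8 and read kinetically: 10 s baseline, 3 min after compound (agonist portion), then 2 min after EC20 capsaicin (allosteric enhancer portion). Calcium-bound dye fluorescence at 480/520 nm.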
* = called active by the depositor; ? = inconclusive; nt = no result shown; ! = repeats disagree; [ ] = dose if it differs, or a comment. Most compounds without a hit are left out; they make up all but 5.8% or so of the library. Unless noted, calls follow the shape of the dose curve; as a rule, active = well fitted curve in the direction sought with a large enough effect; inconclusive = small, poorly fitted or top-dose-only effect, or another doubt; inactive = no such curve, though single readings can be large; an effect the other way counts as inactive or inconclusive.

SMILES | uPA surface inh | TRPV1 potentiator | RORg inh | Gal4-VP16 FLuc | TRPV1 agonist
Nn1c(Cc2ccccc2)nc2ccccc2c1=O | 0.2% | nt | nt | nt | nt
O=C(NNC(=S)NC(=O)c1ccccc1)c1ccc([N+](=O)[O-])cc1 | 4.7% | ? | 3.55µM* | 1.41µM* | -4.9
O=C(CSc1ccc(-c2cccnc2)nn1)c1ccc([N+](=O)[O-])cc1 | -1.0% | -10.7 | 0.7% | 1.1% | 0.3
Cc1ccc(-c2nc(P(=O)(c3ccccc3)c3ccccc3)c(N3CCOCC3)o2)cc1 | 10.0% | 25.7 | 3.55µM* | 15.8µM* | ?
CC(C)(C)OC(=O)N1CCC(NC(=O)c2nc[nH]c2C(=O)N2CCN(c3ccccc3)CC2)CC1 | 2.7% | nt | nt | nt | nt
O=[N+]([O-])c1cccc(/C=N/n2c(COc3ccccc3)n[nH]c2=S)c1 | nt | -9.2 | 12.6µM* | ? | 25.9
Cc1cc(C)nc(N(C#N)Cc2cccc3ccccc23)n1 | -1.1% | -6.9 | -9.8% | 2.6% | 4.7
CC1CCC(C(C)C)C(OC(=O)COC(=O)c2ccc(N)cc2)C1 (configuration not stated) | -17.2% | -8.9 | 32.4% | 15.8µM* | ?
N#Cc1ccccc1NC(=S)Nc1ccc(F)cc1 | -3.3% | -8.8 | 17.8µM* | 20µM* | 0.4
Cn1c(=O)c(-c2cc(F)cc(F)c2)nc2cnc(N3CCOCC3)nc21 | nt | nt | -10.7% | 7.0% | nt
O=C(N/N=C/c1cccc(C(F)(F)F)c1)c1ccc(O)cc1 | -12.3% | -10.3 | 1.12µM* | ? | ?
CC(=O)NC(=S)NNC(=O)CCc1ccccc1 | -26.9% | -25.0 | 34.4% | -6.0% | 1.1
CC(C)(CNC(=S)NCCc1ccccc1)CNC(=S)NCCc1ccccc1 | -6.8% | -2.0 | ? | 8.91µM* | 5.4
C/C(Cc1ccccc1)=N\NC(=O)c1ccc(F)cc1 | 4.4% | -32.3 | -13.2% | ? | ?
CC1(C)CC(=O)c2sc(NC(=O)c3cccs3)nc2C1 | -17.2% | 16.0 | 5.01µM* | 5.62µM* | 4.4
CC(=O)c1cccc(NS(=O)(=O)c2ccc(NC(=O)N3CCCCC3)cc2)c1 | ? | -7.0 | 39.5% | 10µM* | 10.2
Cc1ccccc1C(=O)NC(=S)N(CCO)Cc1ccccc1 | 1.9% | 4.6 | 2µM* | 2.82µM* | 3.2
COc1ccc(C2CC(c3ccccc3)Oc3ccc(C(C)(C)C)cc32)cc1 (configuration not stated) | nt | nt | -14.7% | -7.9% | nt
CCn1c(/C=N/c2nc3ccccc3n2C)nc2ccccc21 | -0.4% | -6.0 | 12.6µM* | ? | 0.6
CC(=O)Nc1ccc(NC(=O)C(Cc2ccccc2)NC(=O)C2CCC(C)CC2)cc1 (configuration not stated) | -1.9% | -0.6 | 2.0% | 2.4% | -0.1
COc1ccccc1C(=O)COC(=O)CNS(=O)(=O)c1ccc(C)c(C)c1 | 0.2% | 16.5 | nt | nt | 2.5
O=C(/C=C/Nc1cccc(O)c1)c1ccccc1 | ? | 1.5 | 5.01µM* | 6.31µM* | 2.2
Fc1ccc(-c2ccnc(=S)[nH]2)cc1 | 10.1% | ? | 3.55µM* | 2.82µM* | 6.8
C=CCOC(=O)N[C@@H](CC(C)C)/C(C(=O)OC)=C(\C)NCc1ccccc1 | nt | nt | -13.3% | -0.7% | nt
COc1cccc(Nc2c3c(nc4c(-c5ccccc5)c(C)nn24)CCC3)c1 | -7.9% | -6.4 | ? | 3.16µM* | 4.2
SMILES | uPA surface inh | TRPV1 potentiator | RORg inh | Gal4-VP16 FLuc | TRPV1 agonist
CCCn1c(C2CCCN2c2nc(-c3ccc(C)cc3)cs2)nc2ccccc21 (configuration not stated) | ? | -6.8 | 3.55µM* | ? | 29.1
O=c1cnc2cnc(N3CCOCC3)nc2n1C[C@H]1CCCO1 | nt | nt | 13.4% | 0.5% | nt
O=c1c(/C=N/OCc2ccc(Cl)cc2Cl)c[nH]n1-c1cccc(Cl)n1 | 0.1% | ? | 12.6µM* | 20µM* | -7.8
O=C(CN1C(=O)NC2(CCCC2)C1=O)NCc1ccccc1 | 11.8% | nt | nt | nt | nt
Cc1nc2scc(C)n2c(=O)c1S(=O)(=O)Nc1ccc(N2CCOCC2)c(Cl)c1 | -3.9% | 0.2 | -23.4% | 11.2µM* | -3.1
Cc1ccc(Nc2nc(N)nc(CC#N)n2)cc1 | 5.7% | -5.4 | 17.2% | -2.6% | 0.7
O=S(=O)(Cc1cc(-c2ccccc2Cl)no1)c1ccccc1 | -6.0% | 8.0 | -3.9% | -3.8% | ?
O=C(CC1C(=O)NCCN1CC1CCCCC1)NC1(c2ccccc2)CC1 (configuration not stated) | 1.6% | 3.5 | 1.3% | -1.9% | -0.6
COc1ccc(-n2cnc(N)c2C(=O)c2cccc([N+](=O)[O-])c2)cc1 | ? | 3.6 | 11.2µM* | -19.1% | 3.3
Cc1cc(C)c2c(=O)n(CC(=O)N3CCC(Cc4ccccc4)CC3)sc2n1 | nt | -5.9 | ? | 3.98µM* | 8.2
CCC1=C2CC[C@H]3C(=O)N(C)C(=O)[C@H]3[C@H]2[C@@]2(C)C(=O)N(CC3CC3)C(=O)N2C1=O | nt | nt | -18.5% | 8.6% | nt
CCCn1c(N)c(C(=O)CSc2n[nH]c(-c3ccc(C)cc3)n2)c(=O)[nH]c1=O | 1.7% | -0.1 | nt | nt | 6.1
COC(=O)[C@@H]1C[C@@]1(C)[C@@H](NC(=O)OCc1ccccc1)c1ccccc1 | nt | nt | ? | 4.5% | nt
S=c1[nH]nc(COc2ccccc2)n1/N=C/C(Cl)=C/c1ccccc1 | -11.6% | 6.1 | 7.94µM* | ? | 2.9
NCC1OC(n2cnc3c(=O)[nH]c(N)nc32)C(O)C1O (configuration not stated) | nt | nt | 0.4% | 5.3% | nt
CCn1cc(C2=NC(c3ccccc3)CO2)c2ccccc21 (configuration not stated) | -10.4% | -2.0 | 10µM* | -8.9% | 20.3
CCOC(=O)N1CCN(C(=O)Cc2ccc(C)cc2)CC1 | 5.6% | 8.7 | 6.8% | 0.7% | -0.1
Cc1nnc(SCC(=O)Nc2cccnc2Cl)s1 | -4.1% | 10.2 | nt | nt | -4.6
CCCC(=O)Nc1nn(C)c2nc3c(C)cccc3cc12 | 1.3% | 21.0 | 4.9% | -10.7% | 2.2
Cc1ccc(-c2csc(N(CCO)CCCn3c(C(F)(F)F)nc4cc(C(F)(F)F)ccc43)n2)cc1 | 10.1% | ? | 10µM* | ? | 2.9
Cc1cc2c(cc1Cl)C(c1ccc3c(c1)OCO3)CC(=O)O2 (configuration not stated) | nt | nt | 0.4% | -0.4% | nt
O=C(O)c1ccc2c(c1)C(=O)N([C@H](Cc1ccc(C(F)(F)F)cc1)C(=O)O)C2=O | nt | nt | 18.1% | -1.2% | nt
CC(C)C[C@@H](CC(=O)N[C@@H](CCC(=O)O)CC(=O)O)NC(=O)[C@@H]1CNCC[C@H]1NC(=O)C[C@@H](NC(=O)C[C@H](Cc1ccccc1)NC(=O)[C@@H]1CCCC[C@H]1N)C(C)C | nt | nt | -24.6% | -9.7% | nt
CN(CCC#N)C(=S)NC(=O)c1ccc(S(=O)(=O)N2CCOCC2)cc1 | 4.3% | 2.1 | 5.01µM* | ? | 1.5
S=C(Nc1cc(Cl)cc(Cl)c1)NC1CCN(Cc2ccccc2)CC1 | ? | -4.7 | ? | ? | 3.0
O=C(Cn1cnc([N+](=O)[O-])n1)N/N=C/c1ccccc1O | -5.8% | ? | 7.08µM* | ? | -1.9
CCCc1cc(=O)[nH]c(SCC(=O)NC(=O)NC2CCCC2)n1 | -6.9% | 15.6 | nt | nt | -0.1
CC1C/C(=N\NC(=S)NC(C)C)CC(C)(C)C1 (configuration not stated) | -0.2% | -11.9 | 1.58µM* | 3.98µM* | 18.6
O=C1[C@H]2[C@H]3[C@H](O)[C@H](O)C/C(=N/OCc4ccccc4)[C@H]3CC[C@@H]2C(=O)N1C1CCCCC1 | nt | nt | -8.5%[10 µM] | 3.7%[10 µM] | nt
